# Test results: PubChem BioAssay AID652104 (National Center for Advancing Translational Sciences (NCATS), 2013)
# The whole screen tested about 410,000 compounds, of which about 7,200 (1.8%) were called active. Where a call stands in place of a potency, no number is given. Roughly 7% stayed inconclusive and do not appear here. This excerpt belongs to a sample that is enriched for actives. Unmarked numbers belong to inactive results. Calls follow the shape of the dose curve; as a rule, active = well fitted activation curve with a large enough effect; inconclusive = small, poorly fitted or top-dose-only effect, or another doubt; inactive = no such curve, though single readings can be large or run the other way.
# Test: qHTS of TDP-43 Inhibitors; also: nearly all actives have a fitted effect of over 50% in size
# Details: TDP-43 expressing yeast growth rescue, BacTiter-Glo, 24 h; series mostly up to 46.1 µM
# Source text: The goal of this project is to identify new chemical probes capable of reversing the toxicity associated with TDP-43 which is associated with frontotemporal lobar degeneration and amyotrophic lateral sclerosis. These compounds will provide a complementary approach to deciphering the tangled mechanisms of toxicity and protection that we have uncovered through genome-wide genetic screens and are beginning to uncover in a large-scale proteomics analysis with mass spectroscopy.
# To this end, a miniaturized assay was developed to be screened against the Molecular Libraries Small Molecule Repository (MLSMR) to discover TDP-43 inhibitors. Please note that in the set-up this yeast-based assay compounds that inhibit as TDP-43, have a read-out as activators.
# NIH Chemical Genomics Center [NCGC]
# NIH Molecular Libraries Probe Centers Network [MLPCN]
# Assay Submitter (PI): Susan Lindquist, Whitehead Institute/MIT
# Dispense 2.5 microL yeast galactose medium per 1536-well plate, pin compound, dispense 2.5 microL TDP-43 expressing yeast in galactose medium at OD600=0.02 (pregrown in raffinose medium to mid-log phase) per well, incubate for 24 hr at 30 deg C, and cell growth will be measured using 5 microL of Bactiter/Glo reagent to entire plate and read using Luminescence Protocol in ViewLux.
# Potency is read from the fitted curve at half-maximal effect.
SMILES,Potency,growth rescue (activation)
COc1ccc(N2CCN(C(=O)C3CCCN(C(=O)c4cc5sccc5n4C)C3)CC2)cc1 (stereo not given),inactive,
CN(C)CCCNC(=S)N1CCN(c2nc(-c3ccccc3)cs2)CC1,,-17.3% [at 1.82 µM]
Cc1cccc(-n2c(SCC(N)=O)nc3c(oc4ccccc43)c2=O)c1,inactive,
Cc1cccc(NC(=O)CSC(N)=O)c1C,inactive,
COc1ccc(C(=O)NC2(C(F)(F)F)NC(=O)N(CCCc3ccccc3)C2=O)c(OC)c1OC (stereo not given),20 µM (active),
Cc1c(CCNC(=O)c2ccc(C(F)(F)F)cc2)sc2nc(-c3ccc(F)cc3)nn12,inactive,
O=C(Nc1ccc2nc(SCC(=O)N3CCCc4ccccc43)sc2c1)c1ccc(Cl)cc1,inactive,
Oc1ccc(-c2[nH]ncc2-c2nc3ccccc3s2)c(O)c1,inactive,
Cc1cccc(NC(=O)CN(c2ccc(C(C)C)cc2)S(=O)(=O)c2c(C)nn(C)c2C)c1C,inactive,
Fc1ccc(-n2ncc3c(Nc4ccc(Oc5ccccc5)cc4)ncnc32)cc1,inactive,
NNC(=O)c1ccc(COCC(F)(F)C(F)F)cc1,inactive,
COc1ccc2c(c1)CCC/C2=N\OC(=O)c1ccccc1F,11.2 µM (active),
CSc1ccccc1NC(=O)CCS(=O)(=O)c1nc(-c2cccs2)cc(C(F)(F)F)n1,inactive,
COC(=O)c1scc(-c2ccc(C)cc2)c1S(=O)(=O)Nc1cc(Cl)c(OC)cc1OC,inactive,
CCc1ccc(S(=O)(=O)n2ccnc2)cc1,inactive,
CCCCCC(O)c1cccc(OCc2ccc3ccccc3n2)c1 (stereo not given),12.6 µM (active),
CC(=O)c1ccc(OC(=O)N2CCOCC2)cc1,inactive,
CN(O)C(=S)c1ccccc1,3.55 µM (active),
Cc1ccc(COc2ccc(C(=O)NN)cc2)cc1,15.8 µM (active),
COc1ccc(CN2CN(C3CCCC3)CSC2=S)cc1,15.8 µM (active),
Cc1ccc2nc(NC(=O)c3nc(SCc4ccccc4F)ncc3Cl)sc2c1,inactive,
CSc1cccc(NC(=S)N(Cc2ccccc2)Cc2ccccn2)c1,20 µM (active),
COc1cc(OC)c(NC(=O)Cc2ccc(-n3c(C)nc4cccnc43)cc2)cc1Cl,inactive,
Cc1cccc(CSc2nc3ccncc3n2Cc2ccc(C(=O)O)cc2)c1,inactive,
CCCN(CCC)CCNC(=O)c1ccc2c(c1)NC(=O)C(CS(=O)(=O)Cc1cccc(Br)c1)N2 (stereo not given),inactive,

SMILES,Potency,growth rescue (activation)
Cc1cc(NC(=O)c2ccc(-c3ccc(Cl)cc3)o2)cc(-c2nc3ncccc3o2)c1O,inactive,
CC1(C(=O)NS(=O)(=O)c2ccccc2)CCN1C(=O)c1ccccc1 (stereo not given),inactive,
O=C(O)c1[nH]c2ccccc2c1C(c1cccc(O)c1)c1c(C(=O)O)[nH]c2ccccc12,inactive,
COc1cc(OC)cc(-c2nc3nc(C)c(CCC(=O)Nc4ccc(C)cc4)c(C)n3n2)c1,inactive,
CC(C)c1ccc(OCC(=O)N(Cc2ccc(N(C)C)cc2)C2CCS(=O)(=O)C2)cc1 (stereo not given),inactive,
CCCCCc1ccc(-c2ccc(OCC)cc2)nc1,12.6 µM (active),
CCOc1ccc(NC(=O)c2cnn(-c3ccccc3)c2-n2cccc2)cc1,,-9.72% [at 9.22 µM]
CCCc1cc(=O)n2[nH]c(NCc3ccc(CC)cc3)nc2n1,inactive,
Cc1cc2c(cc3c(SCc4nc(-c5ccccc5)oc4C)nnc(C)n32)o1,17.8 µM (active),
Cc1ccc(C(=O)CC2(O)C(=O)N(CCc3ccccc3)c3ccc(Br)cc32)cc1 (stereo not given),35.5 µM (active),
CCOc1cc(C2C(C(=O)Nc3ccc(OC)cc3)=C(C)Nc3nc(SC)nn32)ccc1O (stereo not given),inactive,
CC1(C(=O)NCc2ccco2)Cc2c(-c3ccc4c(c3)OCO4)ccnc2O1 (stereo not given),inactive,
CC(C)NC(=O)c1nn(-c2ccccc2F)nc1CO,inactive,
O=C(CSc1nc2c(c(=O)[nH]1)CN(Cc1ccc3c(c1)OCO3)CC2)Nc1cc(F)ccc1F,inactive,
C=Cc1ccc(Cn2c(C(=O)O)c(CNC3CCCC3)c3ccc(C)cc32)cc1,inactive,
CC(=O)OCC1(O)CC23CCC4c5ccoc5CCC4(C)C2CCC1C3 (stereo not given),17.8 µM (active),
Nc1cccc(-c2cc(-c3ccccc3)nc(-c3cccc(N)c3)n2)c1,14.1 µM (active),
Cc1nnc(-c2ccc(Oc3ccc(C)c(C)c3)c([N+](=O)[O-])c2)o1,20 µM (active),
COc1ccc(OCCCn2c(C)nc3cc(C)c(C)cc32)cc1,inactive,
CSC(=S)N/N=C/c1c[nH]c2ccccc12,12.6 µM (active),
COc1ccc(N2CCN(Cc3nc4c(c(=O)[nH]c(=O)n4C)n3Cc3ccc(Cl)cc3)CC2)cc1,inactive,
Cc1ccc2nc(-c3ccccc3)c(CC3CCCCC3)n2c1,inactive,
CC1(c2nnc(-c3ccncc3)o2)CC(c2cccnc2)=NO1 (stereo not given),inactive,
COc1ccc(C2c3c(oc4ccccc4c3=O)C(=O)N2Cc2ccc3c(c2)OCO3)cc1 (stereo not given),inactive,
Cc1ccccc1OCc1nc2c3cnn(-c4ccccc4F)c3ncn2n1,inactive,

SMILES,Potency,growth rescue (activation)
CCCOc1ccc(C(=O)Nc2ccc3oc(-c4cccc(Cl)c4Cl)nc3c2)cc1,inactive,
O=C(CCc1nc(CN2CCN(S(=O)(=O)c3ccc(F)cc3)CC2)no1)N1CCCCC1,inactive,
CC(=O)N1c2ccccc2CC1C(=O)N1CCN(c2ccc(F)cc2)CC1 (stereo not given),inactive,
COc1ccc(OC)c(CCNC(=O)c2nn(C)c3c2CS(=O)(=O)c2ccccc2-3)c1,inactive,
O=C(COC(=O)/C=C/c1cccc(Cl)c1)NCc1cccs1,20 µM (active),
COc1ccc(-c2nc3cnccn3c2NC(C)(C)CC(C)(C)C)cc1O,inactive,
Cc1cc(-c2ccccc2)n2nc(-c3ccccc3)cc2n1,inactive,
O=C(c1ccc2c(c1)N(Cc1ccccc1F)C(=O)c1ccccc1S2(=O)=O)N1CCOCC1,inactive,
O=C(CN1C(=O)COc2ccc(S(=O)(=O)N3CCOCC3)cc21)N1CCN(c2cccc(Cl)c2)CC1,inactive,
Cc1ccccc1NC(=O)CSC1=NCCN1,inactive,
CCOC(=O)c1c(NC(=O)Cc2coc3ccc(CC)cc23)sc2c1CCC2,inactive,
Cc1cccc(NC(=O)C2CCN(S(=O)(=O)c3c(C)noc3/C=C/c3ccco3)CC2)c1,inactive,
Cn1c(=O)n(Cc2c(F)cccc2Cl)c(=O)c2c1nc1n2CCN1c1ccc(F)cc1,inactive,
CCOc1cc(/C=N/Nc2cc(C)nc3ccc(C)cc23)ccc1O,15.8 µM (active),
CCOc1ccc(NC(=O)CCC(=O)N2CC(C)Oc3ccc(C)cc32)cc1 (stereo not given),inactive,
C[C@@H](Nc1nc(-c2ccccc2)nc2c1oc1ccccc12)C(=O)O,inactive,
COc1ccc(C2NC(=O)N(C)C3=C2C(=O)N(c2ccc(C(=O)O)cc2)C3)cc1 (stereo not given),inactive,
CCNC(=O)c1cc2n(n1)CCCN(Cc1ccc(C)cc1)C2=O,inactive,
Cc1cccc(-n2ncc(C(=O)N3CCC(C)CC3)c2C2CCN(C(=O)OC(C)(C)C)CC2)c1,inactive,
COc1ccc(CN2CCCC(CNC(=O)c3ccc(F)cc3)C2)cc1OC (stereo not given),,-11.7% [at 0.397 µM]
CC(C)(C)Cc1c(C2CCCCC2)nc2ccc(Br)cn12,28.2 µM (active),
CCOC(=O)c1cc2c(=O)n3ccccc3nc2n(CC2CCCO2)c1=NC(=O)c1ccccc1Br (stereo not given),inactive,
CCN(CCn1cccn1)Cc1cn[nH]c1-c1ccc(OC)cc1F,inactive,
COc1ccc(C2=NN(C(=O)CSc3nc(=O)n4ccc(C)cc4n3)C(c3ccc(C)cc3)C2)cc1 (stereo not given),inactive,
O=C(O)COCC(=O)NCc1csc2ccc(Cl)cc12,inactive,

SMILES,Potency,growth rescue (activation)
COc1ccc(C(=O)NCC2CCCCC2)cc1S(=O)(=O)N1CCCC1,inactive,
COc1cccc(C(O)c2ncc(-c3ccc4ccccc4c3)[nH]2)c1 (stereo not given),inactive,
CCC(C(=O)Nc1cc(OC)ccc1OC)n1c(=O)c(C(F)(F)F)nc2ccccc21 (stereo not given),inactive,
CCCCCn1c(=O)c(C(=O)OCC)c(Cl)c2ccccc21,inactive,
O=c1[nH]snc1-c1c(Cl)cccc1Cl,17.8 µM (active),
Cc1ccc(NC(=O)Cn2c(=O)n(-c3ccccc3)c(=O)c3c4c(sc32)CCCC4)cc1,inactive,
CC(C)c1ccc(NC(=O)c2ccc(Cn3nc(N4CCN(c5ccccc5)CC4)ccc3=O)o2)cc1,inactive,
CCOC(=O)Cn1c(=O)n(C2CCCCC2)c2nc(-c3cccc(OC)c3)nc(C(N)=O)c21,inactive,
CCCn1c(C2CCCN2c2nc(-c3ccc(OC)cc3)cs2)nc2ccccc21 (stereo not given),inactive,
CCOc1ccc(N(CC)C(=O)c2noc3c2COc2ccc(C)cc2-3)cc1,inactive,
COc1ccc(-c2cc(C(=O)N(C)Cc3ccccc3)c3ccccc3n2)cc1,14.1 µM (active),
O=C(Cn1nc(Cc2cccnc2)c2ccccc2c1=O)N1CCN(c2ccccc2F)CC1,inactive,
COc1ccc(N2CCN(C(=O)CCSCc3ccccc3F)CC2)cc1,inactive,
CCCC12CN3CC(CCC)(CN(C1)C3c1c[nH]c3ccc(OC)cc13)C2=O (stereo not given),inactive,
COc1ccc(OC)c(-c2csc(-c3c(N)c(C(=O)c4ccccc4)n4ccccc34)n2)c1,inactive,
O=C(O)c1ccc(CSc2nc3cccnc3n2Cc2cccc(F)c2)cc1,inactive,
COc1ccc(Cl)cc1NC(=O)COC(=O)C(CC(C)C)N1C(=O)C2CC=CCC2C1=O (stereo not given),inactive,
COC(=O)CN1C(C)=Nc2ccc(Br)cc2C1c1ccccc1 (stereo not given),inactive,
CC1CCN(c2ccc(S(=O)(=O)Nc3cc(C(=O)O)cc(C(=O)O)c3)cc2[N+](=O)[O-])CC1,inactive,
CSc1ccc(CCNC(=O)C2CCN(c3nnc(-n4cccc4)s3)CC2)cc1,inactive,
CC(=O)N1CCCc2cc(S(=O)(=O)N3CCC(C(=O)NC4CCCCC4)CC3)ccc21,inactive,
COc1ccc2c(c1)CC[C@@H]1[C@@H]2CC[C@]2(C)C(=O)CC[C@@H]12,12.6 µM (active),
Cc1cccc(N2CCN(C(=O)c3ccc(Nc4nc5ccccc5n5nnnc45)cc3)CC2)c1C,inactive,
Cc1ccc2nc(SCC(=O)Nc3cccc4ccccc34)nc(=O)n2c1,inactive,
COc1ccccc1CCNC(=O)c1cccn1-c1nnc(N2CCCCC2)s1,inactive,
